{
  "source": "PubChem BioAssay AID1347076",
  "about": "(National Center for Advancing Translational Sciences (NCATS), 2019)",
  "note": "About 13,000 (3.2%) of roughly 400,000 compounds were called active. Roughly 18% stayed inconclusive and do not appear here. Calls come from the whole dose curve; as a rule, active = well fitted cell-killing curve with a large enough effect; inconclusive = small, poorly fitted or top-dose-only effect, or effect the other way; inactive = flat fitted curve, though single readings scatter. Shown is part of a subset that was picked to be rich in actives.",
  "data": [
    {"assay": "qHTS assay for MDR1-selective chemotherapeutics: Primary screen using the drug-selected MDR subline cells KB-V1; note: nearly all actives have a fitted effect of over 60% in size; note: potency is the fitted concentration of half-maximal effect; for activity change, negative = cytotoxicity: % is set by controls: 0 for no effect and ±100 for the full control effect", "settings": "KB-V1 MDR cells viability, CellTiter-Glo, 72 h; series mostly up to 46.1 µM; activity change, negative = cytotoxicity: at the top concentration", "procedure,_shortened": "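KB-V1 MDR subline cells in DMEM (phenol-red free, 10% FBS) exposed to compounds in qHTS concentration series for 72 h at 37 degrees C. Viability read by CellTiter-Glo luminescence; concentration-effect curves fitted after normalization and correction.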", "values": [
      {"compound": "OCCn1c(-c2ccccc2)csc1=Nc1ccccc1", "Potency": "14.6 µM (active)"},
      {"compound": "CCOc1ccc(CCN2C(=S)N([C@@H](CC(C)C)CN3CCC[C@@H]3CN3C(=S)NC[C@@H]3Cc3ccc(O)cc3)C[C@@H]2CC(C)C)cc1", "activity change, negative = cytotoxicity": "-22.3% (inactive)"},
      {"compound": "CCC(C)NCCOCCOc1ccc(Br)cc1C", "note": "(configuration not stated)", "Potency": "20.6 µM (active)"},
      {"compound": "COc1ccc(CN2C(=O)C(CC(=O)NCc3cccc4ccccc34)CC(C(=O)N3CCOCC3)=C2C)cc1", "note": "(configuration not stated)", "activity change, negative = cytotoxicity": "4.5% (inactive)"},
      {"compound": "O=C(Cn1nnc(-c2ccc3c(c2)OCO3)n1)NCc1ccco1", "activity change, negative = cytotoxicity": "17.1% (inactive)"},
      {"compound": "Cc1ccc(-c2cnc(C(O)c3cccc(C)c3C)[nH]2)cc1", "note": "(configuration not stated)", "activity change, negative = cytotoxicity": "0.531% (inactive)"},
      {"compound": "O=C(C[C@H]1CC[C@@H](NC(=O)c2ccncc2)[C@@H](CO)O1)NCC1CC1", "activity change, negative = cytotoxicity": "-2.33% (inactive)"},
      {"compound": "Cc1ccc(C)c(S(=O)(=O)N2CCN(c3ncnc4sccc34)CC2)c1", "Potency": "7.31 µM (active)"},
      {"compound": "NC(=O)c1c(NC(=O)CSc2nnc(-c3ccco3)n2N)sc2c1CCCC2", "activity change, negative = cytotoxicity": "-7.89% (inactive)"},
      {"compound": "Cc1cc(C)n2ncc(C(=O)N3CCCC3)c2n1", "activity change, negative = cytotoxicity": "-7.32% (inactive)"},
      {"compound": "COc1ccc(-c2[nH][nH]c(=O)c2NC(=O)c2ccc([N+](=O)[O-])cc2)cc1", "activity change, negative = cytotoxicity": "13.7% (inactive)"},
      {"compound": "O=C1NC(c2ccncc2)Nc2sc3c(c21)CCCC3", "note": "(configuration not stated)", "Potency": "20.6 µM (active)"},
      {"compound": "COc1ccc(C)cc1N(CC(=O)N1CCCC1)S(=O)(=O)c1ccccc1", "activity change, negative = cytotoxicity": "-5.7% (inactive)"},
      {"compound": "C=CCC[C@H](CCCCC)OC(=O)/C=C/[C@H](O)[C@@H](O)C[C@@H](O)CC=C", "activity change, negative = cytotoxicity": "-0.215% (inactive)"},
      {"compound": "CCCN(CCC)C(=O)Cn1c(=O)n(-c2ccc(Cl)cc2)c(=O)c2c3c(sc21)CCCCC3", "activity change, negative = cytotoxicity": "7.14% (inactive)"},
      {"compound": "CCOc1ccccc1NC(=S)C(=C([O-])c1ccc2c(c1)OCCO2)[n+]1ccc(CC)cc1", "activity change, negative = cytotoxicity": "-25.9% (inactive)"},
      {"compound": "CCCCN1C(=O)C(CC(=O)NC(c2ccccc2)c2ccccc2)CC(C(=O)N2CCOCC2)=C1C", "note": "(configuration not stated)", "activity change, negative = cytotoxicity": "-12.8% (inactive)"},
      {"compound": "O=C1NC[C@@H](CCCCN2CCN(CCc3ccc(O)cc3)C(=O)C2=O)N(CC2CCCCC2)C1=O", "activity change, negative = cytotoxicity": "-1.26% (inactive)"},
      {"compound": "CC1Cc2ccccc2N1C(=O)CSc1nc2ccccc2o1", "note": "(configuration not stated)", "Potency": "14.6 µM (active)"},
      {"compound": "CCOC(=O)N1CCN(C(=O)COc2ccc(Cl)cc2C)CC1", "activity change, negative = cytotoxicity": "0% (inactive)"},
      {"compound": "Cc1ccc(C(NC(=O)C2CCN(CCOc3ccc(Cl)cc3Cl)CC2)c2ccccn2)cc1", "note": "(configuration not stated)", "activity change, negative = cytotoxicity": "0.551% (inactive)"},
      {"compound": "N#CNC1=NCN(CCc2ccccc2)CN1", "activity change, negative = cytotoxicity": "4.58% (inactive)"},
      {"compound": "CN(N=O)c1ccc(C=C2c3ccccc3-c3ccccc32)cc1", "activity change, negative = cytotoxicity": "3.84% (inactive)"},
      {"compound": "CC1CCCN(CC(O)COCc2ccccc2)C1", "note": "(configuration not stated)", "activity change, negative = cytotoxicity": "6.78% (inactive)"},
      {"compound": "N#Cc1ccc(-c2nc3c(Cl)cc(C(F)(F)F)cn3c2Cc2ccccc2C(F)(F)F)cc1", "activity change, negative = cytotoxicity": "-4.42% (inactive)"},
      {"compound": "O=C(COc1ccc2oc3c(c2c1)CCCC3)Nc1ccccn1", "activity change, negative = cytotoxicity": "-4.62% (inactive)"},
      {"compound": "CCc1nc2ccc(C(=O)N(C)CCN(C)C)cn2c1N(CC)CCOC", "activity change, negative = cytotoxicity": "-5.15% (inactive)"},
      {"compound": "COCCNc1ncnc2c1ncn2[C@H]1CN(CCN2CCOCC2)C[C@@H](CO)O1", "activity change, negative = cytotoxicity": "3.73% (inactive)"},
      {"compound": "COc1cc(OC)c(/C=C/c2ccnc3ccccc23)c(OC)c1", "activity change, negative = cytotoxicity": "-2.16% (inactive)"},
      {"compound": "Cc1ccccc1-n1nnnc1SCCCC(=O)c1ccc(F)cc1", "Potency": "6.51 µM (active)"},
      {"compound": "COc1ccc(Br)cc1C(=O)NC(=S)Nc1cc(-c2nc3ccccc3[nH]2)ccc1C", "activity change, negative = cytotoxicity": "-18.6% (inactive)"},
      {"compound": "COc1ccc2ncc3c(-c4ccc(C)c(C)c4)nn(CC(=O)NC4CCCC4)c3c2c1", "activity change, negative = cytotoxicity": "-20.6% (inactive)"},
      {"compound": "C[C@@H]1CN([C@@H](C)CO)C(=O)CCCn2nncc2CO[C@H]1CN(C)C(=O)Nc1ccc(C(F)(F)F)cc1", "activity change, negative = cytotoxicity": "-3.62% (inactive)"},
      {"compound": "COc1ccc(-c2csc(-c3c(N)c(C(=O)c4ccc(OC)c(OC)c4)n4ccccc34)n2)cc1", "activity change, negative = cytotoxicity": "10.1% (inactive)"},
      {"compound": "CC1CCc2c(sc3nc4n(c(=O)c23)CCS4)C1", "note": "(configuration not stated)", "Potency": "inactive"},
      {"compound": "CCOC(=O)[C@]12CCC=C1N(Cc1cccc3ccccc13)C(=O)[C@H](CC(=O)NCc1cccc(C(F)(F)F)c1)C2", "Potency": "20.6 µM (active)"},
      {"compound": "CCn1cc(C(=O)NCc2ccccc2)c(=O)c2cc(S(=O)(=O)N3CCCCC3)ccc21", "activity change, negative = cytotoxicity": "-5.6% (inactive)"},
      {"compound": "C[C@H](CO)N1C[C@H](C)[C@H](CN(C)C(=O)c2ccncc2)OCc2ccccc2-c2c(n(C)c3ccccc23)C1=O", "activity change, negative = cytotoxicity": "0.888% (inactive)"},
      {"compound": "Cc1cc2c3ccccc3[nH]c(=O)n2n1", "activity change, negative = cytotoxicity": "15.2% (inactive)"},
      {"compound": "S=C(NCC1CCCO1)N1CCN(c2ccc(Cl)c(Cl)c2)CC1", "note": "(configuration not stated)", "Potency": "7.31 µM (active)"},
      {"compound": "COc1ccc(C(C#N)=C2C=CC(=NO)c3ccccc32)cc1", "Potency": "1.3 µM (active)"},
      {"compound": "Cc1ccc(N2CC(c3nnc(Cc4ccccc4Cl)o3)CC2=O)cc1", "note": "(configuration not stated)", "activity change, negative = cytotoxicity": "2.41% (inactive)"},
      {"compound": "O=C(OCc1cc2ccccc2[nH]c1=O)c1cccnc1", "activity change, negative = cytotoxicity": "-6.92% (inactive)"},
      {"compound": "O[C@H]1CN(Cc2cccs2)[C@@H](c2ccc(Cl)cc2)C[C@@H]1n1cc(C2CC2)nn1", "activity change, negative = cytotoxicity": "-10.1% (inactive)"},
      {"compound": "Cc1ccccc1S(=O)(=O)NC(=O)C1(C)CCN1C(=O)C1(c2ccccc2)CCCC1", "note": "(configuration not stated)", "activity change, negative = cytotoxicity": "3.11% (inactive)"},
      {"compound": "CCCNC(=O)C1(C)CCCN(Cc2c(C)nn(-c3ccccc3)c2C)C1", "note": "(configuration not stated)", "activity change, negative = cytotoxicity": "4.98% (inactive)"},
      {"compound": "C[C@H](CO)N1C[C@H](C)[C@@H](CN(C)S(=O)(=O)c2ccc(Oc3ccccc3)cc2)OCc2cn(nn2)CCCC1=O", "activity change, negative = cytotoxicity": "9.08% (inactive)"},
      {"compound": "CC1(C(=O)Nc2cccc3cccnc23)CCN1C(=O)CCC1CCCC1", "note": "(configuration not stated)", "activity change, negative = cytotoxicity": "3.6% (inactive)"},
      {"compound": "CC(=O)c1ccc(NC(=O)c2ccc3c(Cl)c4c(nc3c2)CCCC4)cc1", "Potency": "16.4 µM (active)"},
      {"compound": "Cc1ccc(NC(=O)Nc2nnc(-c3ccncc3)s2)cc1", "activity change, negative = cytotoxicity": "-5.82% (inactive)"},
      {"compound": "C=CCNC(=O)c1ccccc1NC(=O)c1ccc(Cl)c(S(=O)(=O)Nc2cccc(C)c2C)c1", "Potency": "2.91 µM (active)"},
      {"compound": "CN(CC(=O)NCC(c1ccccc1)N1CCCC1)S(=O)(=O)c1ccc(Cl)cc1", "note": "(configuration not stated)", "Potency": "20.6 µM (active)"}
    ]}
  ]
}
